Measurements from PMC5540273 (PLoS ONE, 2017).

How the values were obtained:
Conditions in all cases: concentration: 1 μM, replicates: in singlicate; n = 1
ADCK4 = test system: ADCK4
AKT1 = test system: AKT1
AKT2 = test system: AKT2
AKT3 = test system: AKT3
ALK = test system: ALK
AMPK-alpha1 = test system: T1, AMPK-alpha1
T1 construct: gene PRKAA1

AMPK-alpha2 = test system: T2, AMPK-alpha2
T2 construct: gene PRKAA2

ANKK1 = test system: ANKK1
ARK5 = test system: T3, ARK5
T3 construct: gene NUAK1

ASK1 = test system: T4, ASK1
T4 construct: gene MAP3K5

ASK2 = test system: T5, ASK2
T5 construct: gene MAP3K6

AURKA = test system: AURKA
AURKB = test system: AURKB
AURKC = test system: AURKC
AXL = test system: AXL
BIKE = test system: T6, BIKE
T6 construct: gene BMP2K

BLK = test system: BLK
BMPR1A = test system: BMPR1A
BMPR1B = test system: BMPR1B
BMPR2 = test system: BMPR2
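Note: KINOMEscan kinase panel screen.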

Compound	%Inh (ADCK4) [%]	%Inh (AKT1) [%]	%Inh (AKT2) [%]	%Inh (AKT3) [%]	%Inh (ALK) [%]	%Inh (AMPK-alpha1) [%]	%Inh (AMPK-alpha2) [%]	%Inh (ANKK1) [%]	%Inh (ARK5) [%]	%Inh (ASK1) [%]	%Inh (ASK2) [%]	%Inh (AURKA) [%]	%Inh (AURKB) [%]	%Inh (AURKC) [%]	%Inh (AXL) [%]	%Inh (BIKE) [%]	%Inh (BLK) [%]	%Inh (BMPR1A) [%]	%Inh (BMPR1B) [%]	%Inh (BMPR2) [%]
O=C(Nc1ccccc1F)NC1CCN(c2ccnc(Nc3ccc(F)cc3)n2)CC1 [GSK1379800]	64	0	11	0	17	14	0	1	0	4	17	15	0	54	15	39	0	8	0	12
O=C(Nc1cccc(-c2nn3ccccc3c2-c2ccnc(Nc3cccc(F)c3)n2)c1)c1c(F)ccc(F)c1Cl [GSK357952]	0	0	9	0	0	20	21	2	0	1	6	0	7	66	19	25	97.2	0	0	0
Cn1cc(-c2[nH]c3cc(NC(=O)[C@H](N)C4CCCCC4)cc4c3c2C=NNC4=O)cn1	0	60	45	36	91.3	94.1	81	95.7	92.2	0	0	100	99.7	99.3	99.9	100	99.5	19	87	22
O=C(O)C(F)(F)F.O=C(O)C(F)(F)F.O=c1[nH]ccc2nc(N[C@@H]3CCCNC3)nc(Nc3ccc(S(=O)(=O)N4CCOCC4)cc3)c12 [GSK2177277]	0	0	0	0	97.4	97.6	98.1	98.1	100	0	19	96.8	97.6	100	99.9	100	95.6	0	90.8	98.6
COc1cc(Nc2nccc(-c3c(-c4cccc(NC(=O)c5c(F)cccc5F)c4)nn4ncccc34)n2)cc(OC)c1OC [GSK327238]	93.7	0	11	17	20	9	48	29	97.4	0	8	99.1	92.5	70	91.3	7	99.6	3	0	0
Nc1ncc(-c2cccnc2)c2scc(-c3ccc4c(c3)CCN4C(=O)Cc3ccccc3)c12 [GSK683281]	32	0	21	0	29	97.4	20	19	32	22	10	25	70	70	89	16	82	6	0	3
CCCCc1nn2ncccc2c1-c1ccnc(Nc2ccc(N3CCN(C)CC3)cc2)n1 [GW684941]	93.1	0	0	0	72	5	9	0	62	0	16	96.7	80	82	69	69	81	0	91	0
C[C@@H]1CC[C@@H](C(=O)Nc2ccccc2)CN1c1cc(-c2ccc3c(N)n[nH]c3c2)nc(N)n1 [GSK2286062]	14	0	7	0	0	13	0	3	19	0	2	4	16	26	0	9	0	0	0	0
COC(=O)Nc1nc2cc(Oc3ccc(NC(=O)Nc4cc(C(F)(F)F)ccc4F)cn3)ccc2[nH]1.Cl.Cl [GW681170]	19	0	0	0	6	19	23	8	0	10	0	78	40	52	98.3	1	31	0	0	10
Cn1cc(-c2ccc3c(c2)CCN3C(=O)Cc2cccc(Cl)c2)c2c(N)ncnc21 [GSK2606590]	1	0	10	0	30	4	20	0	13	9	19	23	89	65	96.3	18	69	0	0	4
CC(C)(C)c1ccc2nccc(Nc3cccc(O)c3)c2c1 [GW856795]	41	0	0	0	39	0	0	0	0	0	0	0	33	0	70	0	59	0	44	38
CC(=O)N1CCN(c2ccc(Nc3nccc(-c4sc(C(C)C)nc4-c4cccc(NS(=O)(=O)c5cccc(Cl)c5)c4)n3)cn2)CC1 [GSK1660437]	72	0	5	0	7	48	75	7	0	0	2	0	0	10	68	24	91.4	0	97.1	0
C[C@@H](Oc1cc(-n2cnc3cc(-c4ccnc(NCCS(C)(=O)=O)c4)ccc32)sc1C(N)=O)c1ccccc1Cl [GSK907232]	10	0	16	0	18	0	0	0	84	0	7	0	27	65	91	97.7	30	21	0	0
Cc1cccc(Nc2nc(N[C@H]3CCNC3)ncc2C(N)=O)c1.Cl [GSK2197149]	0	0	7	0	47	22	33	79	34	0	3	0	0	58	24	96.9	69	0	0	0
Cl.Cl.NCC(C(=O)Nc1cc(Br)c(-c2ccnc3[nH]ccc23)s1)c1ccccc1 (stereo not shown) [GSK1269851]	95.7	61	25	66	39	0	0	0	0	0	26	81	9	53	57	99.8	0	78	0	30
CCc1ccc(-c2ccc3c(c2)-c2c(cnn2C)S(=O)(=O)N3C)cc1	0	0	0	0	0	0	0	0	0	0	0	14	0	35	8	0	0	0	0	0
O=C(Nc1n[nH]c2nc(-c3ccc(O)cc3)ccc12)C1CC1 [SB-710363]	0	0	0	61	0	0	0	0	0	18	12	11	47	0	37	32	12	8	34	16
Cl.Cl.NCC(NCc1ccc(-c2ccnc3[nH]ccc23)s1)c1ccccc1 (stereo not shown) [GSK1321565]	44	71	25	71	64	45	28	22	82	16	0	47	79	97.2	95.1	100	0	0	0	3
Cl.NC(=O)c1cccc(Nc2nccc(Nc3ccc(Oc4c(Cl)cccc4Cl)c(Cl)c3)n2)c1 [GW659009]	14	0	0	0	3	0	0	3	0	0	0	0	17	43	5	56	45	100	0	0
CN(C)S(=O)(=O)c1cc(-c2ccc3nccc(-c4cccc(S(N)(=O)=O)c4)c3c2)cnc1N [GSK1669921]	0	0	5	0	30	3	0	5	11	0	5	8	0	17	10	22	18	0	0	3
